# BoNT-F LC inh – BoNT/F light chain protease inhibitors, primary screen, biochemical, flow cytometry, MLPCN library. Multiplex microsphere protease cleavage assay. inhibition, % at 10 µM. Botulinum neurotoxin type F light chain protease (Clostridium botulinum). AID 588497, 2011. hit rate 0.22% among 360,000; in the data active means inhibition above about 35%, passing the limit was not always enough; inconclusive means no clear call, values can overlap the other calls; further: plate controls were buffer without enzyme for full effect and enzyme alone for no effect
# 3CLpro inhibitor – SARS-CoV 3CLpro protease inhibitors, primary screen, biochemical, quenched FRET. Replicase polyprotein 1ab (Severe acute respiratory syndrome coronavirus), P0C6X7. recombinant SARS-CoV 3CLpro, quenched FRET peptide cleavage. inhibition, % at 6 µM. hit rate 0.14% among 290,000; in the data active means inhibition above about 12%
# Bead autofluor – compound fluorescence in toxin protease inhibitor counterscreen; compound autofluorescence counterscreen, microsphere flow cytometry; stronger effect = higher value; fluorescence intensity (concentration not given with the values); hit rate 3.1% among 360,000; AID 624483; in the data active means fluorescence intensity above about 16000; inconclusive means no clear call, values can overlap the other calls
# Anthrax LF inh2 – Bacillus anthracis LF protease inhibitors, primary screen, biochemical, multiplex microsphere, MLPCN library; hit rate 0.12% among 360,000; multiplex microsphere protease cleavage assay; inhibition, % at 10 µM; AID 588501, 2011; Lethal factor (Bacillus anthracis), P15917; further: plate controls were buffer without enzyme for full effect and enzyme alone for no effect
# BoNT-A LC inh2 – BoNT/A light chain protease inhibitors, primary screen, biochemical, flow cytometry, MLPCN library; multiplex microsphere protease substrate cleavage; Botulinum neurotoxin type A light chain protease (Clostridium botulinum A str. ATCC 3502); hit rate 0.17% among 360,000; inhibition, % at 10 µM; further: plate controls were buffer without enzyme for full effect and enzyme alone for no effect
# * hit, by the source's call; u = inconclusive; x = not tested or not shown. An excerpt weighted towards active compounds, which were near 3.5% of everything screened. Unless noted, no stated cut-off is given here; in the data, active means inhibition above about 30%; inconclusive means no clear call, values can overlap the other calls; inactive means below that.
SMILES,BoNT-F LC inh,3CLpro inhibitor,Bead autofluor,Anthrax LF inh2,BoNT-A LC inh2
CC(C)Cn1c(=O)c2c(c3ccccc31)OC(C)C(=O)N2 (centres undefined),-9.4,2.3,2939,-1.1,-0.5
CC(NS(=O)(=O)c1ccccc1)C(N)=O (centres undefined),-3.4,-5.5,17096*,-7.1,-2.1
c1ccc(N2CCN(c3c4c(nc5ncnn35)CCC4)CC2)cc1,5.7,0.1,21815*,-1.3,3.4
c1ccc(-c2cn3c(n2)SCC3)cc1,x,-1.0,x,x,x
Cc1snc(SCC(=O)c2ccc(Cl)cc2)c1C#N,-1.9,4.9,22846*,1.1,u
CCC1CCCCN1S(=O)(=O)c1ccc([N+](=O)[O-])cc1 (centres undefined),u,-5.4,2807,-12.8,5.7
COc1nc(OCCNS(=O)(=O)c2ccc(C)cc2)nc(N(C)C)n1,-6.6,-4.3,3636,8.2,0.8
Cc1c(NC(=O)c2cccc(NC(=O)Cc3c(F)cccc3Cl)c2)c(=O)n(-c2ccccc2)n1C,-2.0,x,2960,-3.2,-0.3
CC1Cc2cc(/C(O)=C3/C(=O)C(=O)N(CCCn4ccnc4)C3c3ccncc3)ccc2O1 (centres undefined),2.3,-1.2,10038,-0.1,0.3
CCCCn1c(SCC(N)=O)nnc1-c1ccco1,-1.2,-2.4,22326*,-1.3,-0.6
O=C(Nc1ccc2c(c1)OCCO2)c1cc(-c2ccccc2)nc2ccccc12,-14.6,0.8,24974*,-4.8,u
COc1ccc(NC(=O)c2ccc(S(=O)(=O)N3CCOCC3)cc2)c(OC)c1,-6.3,8.0,24065*,-2.4,-3.3
CCc1ccccc1NC(=O)c1ccccc1N1C(=O)C2C3C=CC(C3)C2C1=O (centres undefined),-5.4,4.6,6164,2.8,0.9
CCOC(=O)N1CCN(c2nnnn2-c2ccccc2)CC1,-15.8,-3.9,4219,2.2,1.3
COc1cc(OC)c(C2=NOC(C(=O)NCc3cccnc3)C2)cc1Cl (centres undefined),14.2,0.6,3412,7.6,2.5
Cc1ccccc1C(=O)NC1CCN(Cc2nnnn2Cc2ccccc2)CC1,2.8,6.4,10508,-14.7,-3.0
CCCc1cc(=O)[nH]c(Nc2ccc(N3CCCCC3)cc2)n1,-13.9,-1.3,20834*,-9.3,2.5
CC1CCCN(c2c([N+](=O)[O-])c(=O)oc3ccccc23)C1 (centres undefined),0.8,-0.9,23803*,-1.9,u
Cc1ccc(SCc2nc3ccccc3n2CC(=O)Nc2c(C)cccc2C)cc1,4.6,9.4,22196*,3.0,0.8
CCn1c(=O)cc(NC2=NCC(C)CN2c2cccc(Cl)c2)n(C)c1=O (centres undefined),2.0,0.8,19894*,-8.5,u
CCCc1[nH]nc2c1C1(C(=O)N(CC(N)=O)c3ccccc31)C(C(=O)OC)=C(N)O2 (centres undefined),8.0,-2.8,2689,-1.6,0.1
CN1CC(c2ccccc2Cl)C2(COc3ccccc3C2=O)C12C(=O)Nc1ccccc12 (centres undefined),-0.6,4.6,20126*,-0.2,0.5
COc1ccc(-c2c(C#N)c(N)nc3c2CCCC3)cc1OC,0.8,-0.3,16197*,-0.9,0.0
CC(=O)Nc1ccc(Nc2ncnc3c2cnn3-c2cccc(C)c2)cc1,11.2,6.3,19017*,-18.2,6.8
CCOC(=O)c1ccc(N2C(=O)CC(Sc3ncccn3)C2=O)cc1 (centres undefined),u,-2.9,3427,-3.5,1.1
SMILES,BoNT-F LC inh,3CLpro inhibitor,Bead autofluor,Anthrax LF inh2,BoNT-A LC inh2
Cn1c(=O)oc2cc(S(=O)(=O)NCCC(=O)N3CCc4ccccc43)ccc21,6.0,2.2,21642*,-1.6,u
Cc1ccc(C)c(NC(=O)N2CCCCCC2)c1,1.6,-1.5,4497,-0.6,4.6
CN1CCCC(OC(=O)c2cccc(Br)c2)C1 (centres undefined),u,-1.3,3952,1.1,-0.8
CC(=O)Nc1ccnc(-c2cccnc2)n1,3.3,-3.8,9610,-1.4,-0.1
COc1ccc(C(CNC(=O)c2cc3ccccc3cc2OC)N2CCCC2)cc1 (centres undefined),0.5,-1.8,27989*,0.6,u
Cc1cccc(-n2nnnc2SCC(=O)NCCN2C(=O)CSC2=O)c1,-1.1,-3.9,22931*,-1.6,-0.6
CC(C)C(c1nnnn1C1CCCCC1)N1CCCc2ccccc21 (centres undefined),-3.8,1.9,3352,0.2,-0.4
Cc1noc(C)c1CSCC(=O)N1CCN(c2ccc(F)cc2)CC1,-2.4,-3.3,16984*,-3.2,-0.4
CCCCOC(=O)Nc1ccc(C(C)C)cc1,3.6,1.3,2399,0.1,-0.3
COC(=O)c1ccc(CNC(=O)COC(=O)CNS(=O)(=O)c2ccc(C)cc2)cc1,-4.3,x,3035,-0.2,-0.3
CCOc1ccc(S(=O)(=O)NCCC(=O)N(C)CC(=O)Nc2ccc(N3CCOCC3)cc2)cc1,-30.2,x,u,-5.1,-24.8
O=C(NNC(=O)c1ccc(S(=O)(=O)N2CCOCC2)cc1)c1ccccc1,45.2*,0.2,3693,-3.8,1.8
O=C(NC1CCCCC1)c1noc2c1CCCCC2,1.3,2.6,22953*,1.2,2.2
COc1cccc(-n2nnc3c(=O)n(Cc4ccc(Cl)cc4)cnc32)c1,-0.8,-0.2,21157*,0.1,-1.1
CCn1nnnc1-c1ccc(OC)c(S(=O)(=O)NCc2ccccc2)c1,-4.8,0.9,3452,-5.9,-0.4
COC(=O)c1cc(C(=O)Nc2cccc(C)n2)cc([N+](=O)[O-])c1,-5.5,-0.1,2589,-0.8,-0.4
CC(=O)NNc1ncnc2ccccc12,-0.4,0.8,2680,-2.9,-0.6
COc1ccccc1N1CCN(/N=C\c2sccc2C)CC1,-7.0,-0.2,4051,-0.9,-2.1
CCN(CC)C(=O)c1ccc(NS(=O)(=O)c2ccccc2)cc1,5.6,1.3,3742,1.9,0.9
CCOC(=O)Cn1c(-c2cccnc2Cl)nc2cc(C)c(C)cc21,0.8,3.4,22326*,0.9,0.1
Cc1cc(C)n2nc3nc4c(cc3c2n1)CCCC4,6.4,1.7,19863*,1.7,u
CCOC(=O)c1ccc(S(=O)(=O)N2CCC(N3CCCCC3)CC2)cc1,-6.8,1.6,7882,-3.1,-0.3
O=C(NCc1ccccn1)c1ccc(Cl)cc1Cl,8.1,-0.2,18047*,-2.7,6.6
CN1CCN(C(=O)/C=C/c2cccc(Cl)c2)CC1,3.6,-0.8,5285,1.4,2.4
CC(C)(C)NC(=O)CN(C(=O)CS(=O)CC(=O)Nc1ccc(F)cc1)c1ccc(Cl)cc1 (centres undefined),1.6,1.0,20135*,0.5,u
C/C(=N\NC(=O)c1ccc(Cl)c(Cl)c1)c1ccccn1,37.4*,2.8,3592,-3.5,11.1
Cc1[nH]c2ccccc2c(=O)c1CNCc1ccccc1,-1.3,x,2975,-2.5,0.2

# Screening results (PubChem)
